Several values for one entry are separate records, joined by “and”; a condition that tells them apart may be missing. Equal entries are not always repeated. Results filed as inconclusive are left out. A call without a number means that no potency is given here. Activity calls are given as the source filed them. Unless noted, the call rests on the fitted dose curve; in most records, active means well fitted curve in the direction sought with a large enough effect in the repeat runs; inconclusive means weak or mixed curves; inactive means no such curve, though single readings can be large; an effect the other way counts as inactive or inconclusive.
Columns and labels:
[1] = qHTS assay for small molecules that induce genotoxicity in human embryonic kidney cells expressing luciferase-tagged ATAD5 (AID 651632); further: nearly all actives have a fitted effect of over 15% in size; further: potency means the concentration at half of the fitted maximal effect
How it was run: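 ATAD5-luc HEK293T, 2,000 cells/well; cpd or DMSO pin-transferred; 16 hr, 37C/5% CO2; Amplite 30 min RT; luminescence.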

[2] = qHTS assay for small molecule agonists of the p53 signaling pathway - cell viability (AID 651633; calls by dose curve; further: nearly all actives have a fitted effect of over 30% in size; further: potency means the concentration at half of the fitted maximal effect)
How it was run: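 p53RE-bla cells were treated with compound for 16 hours at 37 C. Cytotoxicity was then measured as CellTiter-Glo luminescence after 30 min at room temperature.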

[3] = qHTS assay for small molecules that induce genotoxicity in human embryonic kidney cells expressing luciferase-tagged ATAD5 - cell viability (AID 651634; calls by dose curve; further: nearly all actives have a fitted effect of over 25% in size; further: potency means the concentration at half of the fitted maximal effect)
How it was run: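 Fluorescence from CellTiter-Fluor, reporting protease activity within live cells, served as the viability read-out. HEK293T cells carrying luciferase-tagged ATAD5 had been treated with compound for 15.5 hr at 37C.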

[4] = qHTS assay for small molecule disruptors of the mitochondrial membrane potential (AID 720635); further: potency means the concentration at half of the fitted maximal effect
How it was run: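 HepG2 cells exposed to compound 1 hr at 37C, then Mito-MPS dye 30 min. Ratio read of aggregate (540/590 nm) versus monomer (490/535 nm) fluorescence.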

[5] = qHTS assay to test for compound auto fluorescence at 590 nm (red) in HepG2 cells (AID 720674)
How it was run: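 Seeding: 2,000 HepG2 cells/well, MEM/10% FBS, overnight 37 C. Dosing: compound vs DMSO. Incubation: 1 hr, 37 C, 5% CO2. Read: fluorescence 540 ex/590 em, Rose Bengal sodium as red reference.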

[6] = qHTS assay to test for compound auto fluorescence at 535 nm (green) in HepG2 cells (AID 720675)
[7] = qHTS assay to test for compound auto fluorescence at 460 nm (blue) in HEK293 cells (AID 720678)
How it was run: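 Auto fluorescence in the blue band was quantified as triamterene equivalency. HEK293 cells were seeded at 2,000/well, dosed after a 4-5 hr attachment, and kept overnight at 37C before the 405/460 nm reading.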

[8] = qHTS assay to test for compound auto fluorescence at 590 nm (red) in HEK293 cells (AID 720679)
How it was run: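 Autofluorescence equivalency to Rose Bengal sodium, 540/590nm, in HEK293 cells exposed overnight to 23 nL compound per well.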

[9] = qHTS assay to test for compound auto fluorescence at 535 nm (green) in HEK293 cells (AID 720680)
[10] = qHTS assay to test for compound auto fluorescence at 460 nm (blue) in HEK293 cell free culture (AID 720681)
How it was run: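 Compounds were added to cell-free DMEM with 10% FBS and fluorescence read directly. The blue channel used 405 nm excitation and 460 nm emission, with triamterene as the reference fluorophore.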

[11] = qHTS assay to test for compound auto fluorescence at 590 nm (red) in HEK293 cell free culture (AID 720683)
How it was run: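 Cell-free wells of DMEM with 10% FBS received compound, and intrinsic fluorescence was read at excitation/emission 540/590 nm. Values expressed as equivalence to Rose Bengal sodium.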

[12] = qHTS assay to test for compound auto fluorescence at 590 nm (red) in HepG2 cell free culture (AID 720684)
How it was run: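 Compound was pinned into wells holding MEM with 10% FBS and no cells, and red fluorescence was read at Ex/Em 540/590 nm. Signal is expressed as auto fluorescence equivalency relative to Rose Bengal sodium.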

[13] = qHTS assay to test for compound auto fluorescence at 460 nm (blue) in HepG2 cell free culture (AID 720685)
How it was run: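 Compound (23 nL) or DMSO pinned into cell-free MEM with 10% FBS; blue fluorescence read at 405/460 nm excitation/emission, expressed as auto-fluorescence equivalency to triamterene.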

[14] = qHTS assay to test for compound auto fluorescence at 535 nm (green) in HepG2 cell free culture (AID 720686)
[15] = qHTS assay to test for compound auto fluorescence at 460 nm (blue) in HepG2 cells (AID 720687)
How it was run: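 HepG2 cells in MEM with 10% FBS, attached overnight at 37 C, were exposed to compound or DMSO for 1 hr at 37 C, 5% CO2. Blue fluorescence was read at 405/460 nm, with triamterene as reference fluorophore.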

[16] = qHTS assay to test for compound auto fluorescence at 535 nm (green) in HEK293 cell free culture (AID 720682)
How it was run: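 Cell-free medium (DMEM, 10% FBS) receives compound or DMSO by pintool. Plate read directly at Ex 485/Em 535 nm. Signal converted to fluorescein equivalency.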

[17] = qHTS assay for small molecule disruptors of the mitochondrial membrane potential - cell viability (AID 720634; calls by dose curve; further: nearly all actives have a fitted effect of over 20% in size; further: potency means the concentration at half of the fitted maximal effect)
How it was run: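 Cells: HepG2, 2,000/well, attached overnight. Compound 1 hr, 37 C/5% CO2. +m-MPI dye, +CellTiter-Glo 30 min RT. Readout: luminescence (ATP).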

[18] = biological target: Glucocorticoid receptor (Homo sapiens) (UniProt P04150); experiment: qHTS assay to identify small molecule antagonists of the glucocorticoid receptor (GR) signaling pathway (AID 720692; active means well fitted inhibition curve with a large enough effect in the signal ratio in the repeat runs, not every such curve was filed as active; the % refers to the signal ratio; further: potency means the concentration at half of the fitted maximal effect)
How it was run: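 HeLa GR-bla cells; cmpd + dex 5 nM final, 18 h 37 C; LiveBLAzer B/G FRET substrate 2 h RT; fluorescence intensity read. Antagonist mode, qHTS.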

[19] = biological target: Glucocorticoid receptor (Homo sapiens) (UniProt P04150); experiment: qHTS assay to identify small molecule agonists of the glucocorticoid receptor (GR) signaling pathway (AID 720691; active means well fitted activation curve with a large enough effect in the signal ratio in the repeat runs, not every such curve was filed as active; the % refers to the signal ratio); conditions: GR-bla HeLa, beta-lactamase reporter ratio, 18 h; activation: at 62.4 µM (top of the series)
How it was run: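 Fluorescence intensity from LiveBLAzer B/G FRET substrate (2 h, room temperature) reports beta-lactamase expression driven by the glucocorticoid response element in GR-bla HeLa cells after 18 h compound exposure at 37 C.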

Chain of Glucocorticoid receptor (Homo sapiens) (P04150 whole entry, looked up): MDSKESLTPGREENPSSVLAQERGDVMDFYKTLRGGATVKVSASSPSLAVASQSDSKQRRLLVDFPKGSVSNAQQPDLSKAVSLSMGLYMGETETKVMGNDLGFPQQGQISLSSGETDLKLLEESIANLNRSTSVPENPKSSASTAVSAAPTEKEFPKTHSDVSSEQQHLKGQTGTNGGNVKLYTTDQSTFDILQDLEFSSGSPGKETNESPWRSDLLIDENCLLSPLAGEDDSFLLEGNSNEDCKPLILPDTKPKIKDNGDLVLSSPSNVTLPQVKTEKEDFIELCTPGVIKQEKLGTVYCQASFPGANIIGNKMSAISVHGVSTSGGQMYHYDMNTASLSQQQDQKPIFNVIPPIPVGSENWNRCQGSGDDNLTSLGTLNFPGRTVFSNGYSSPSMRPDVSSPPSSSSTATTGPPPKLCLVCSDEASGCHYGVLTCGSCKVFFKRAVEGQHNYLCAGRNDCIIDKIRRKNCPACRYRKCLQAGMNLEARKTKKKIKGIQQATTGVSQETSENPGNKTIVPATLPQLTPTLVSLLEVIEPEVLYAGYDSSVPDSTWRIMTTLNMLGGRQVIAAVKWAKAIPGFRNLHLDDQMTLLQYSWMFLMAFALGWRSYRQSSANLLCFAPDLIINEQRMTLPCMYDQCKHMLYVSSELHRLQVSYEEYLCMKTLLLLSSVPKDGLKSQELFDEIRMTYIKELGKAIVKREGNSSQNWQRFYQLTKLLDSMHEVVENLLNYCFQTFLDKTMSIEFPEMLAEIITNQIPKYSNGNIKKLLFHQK

SMILES	Potency [1]	Potency [2]	Potency [3]	Potency [4]	Potency [5]	Potency [6]	Potency [7]	Potency [8]	outcome [9]	Potency [10]	Potency [11]	Potency [12]	Potency [13]	Potency [14]	Potency [15]	outcome [16]	Potency [17]	Potency [18]	Potency [19]
OCc1c[nH]c2ccccc12	inactive	inactive	inactive	24.3 µM (active)	inactive	inactive	inactive	inactive	inactive	inactive	inactive	inactive	inactive	inactive	inactive				
C=CC(=O)OCC(CO)(COC(=O)C=C)COC(=O)C=C	4.87 µM (active) and 5.45 µM (active)	4.34 µM (active)	12.2 µM (active) and 15.4 µM (active)		inactive	inactive	inactive	inactive	inactive	inactive	inactive	inactive	inactive	inactive	inactive	inactive			
CCCCCCCCNC(C)C(O)c1ccc(SC(C)C)cc1 (stereo not given)	inactive	10.6 µM (active)	10.6 µM (active)		inactive	inactive	inactive		inactive	inactive	inactive	inactive	inactive	inactive	inactive	inactive			
OC1(c2ccc(Cl)c(C(F)(F)F)c2)CCN(CCCC(c2ccc(F)cc2)c2ccc(F)cc2)CC1	inactive	9.44 µM (active)	23.7 µM (active)		inactive	inactive	inactive	inactive	inactive	inactive	inactive	inactive	inactive	inactive	inactive		inactive		
NNc1nc(-c2ccc(N)cc2)cs1	inactive	inactive		0.0545 µM (active)	inactive	inactive	inactive	inactive	inactive	inactive	inactive	inactive	inactive	inactive		inactive	inactive		
CC(C)(C)CC(C)(C)c1ccc(OCCOCC[N+](C)(C)Cc2ccccc2)cc1	inactive	29.8 µM (active) and 61.1 µM (active)	29.8 µM (active) and 68.5 µM (active)	11.9 µM (active) and 21.7 µM (active)	inactive	inactive	inactive	inactive	inactive	inactive	inactive	inactive			inactive	inactive			
CCCCC(CC)COP(=O)(O)OCC(CC)CCCC (stereo not given)	inactive	61.3 µM (active) and 27.3 µM (active)	inactive	68.7 µM (active)	inactive	inactive	inactive		inactive	inactive	inactive	inactive	inactive	inactive	inactive		inactive	49.1 µM (active)	
CCCCC(CC)CN=C(N)NC(N)=NCCCCCCN=C(N)NC(N)=NCC(CC)CCCC (stereo not given)	inactive	26.6 µM (active)		17.6 µM (active)	inactive	inactive	inactive	inactive	inactive	inactive	inactive	inactive	inactive	inactive	inactive	inactive	21.1 µM (active)		
CCCCN1CCCC[C@H]1C(=O)Nc1c(C)cccc1C	inactive	inactive	inactive		inactive	inactive	inactive		inactive	inactive	inactive	inactive				inactive	inactive		
C=CC(=O)OCCn1c(=O)n(CCOC(=O)C=C)c(=O)n(CCOC(=O)C=C)c1=O	5.45 µM (active)	27.3 µM (active)	27.3 µM (active)		inactive	inactive	inactive	inactive	inactive	inactive	inactive	inactive	inactive		inactive	inactive	inactive		
CC(C)n1nc(-c2cc3cc(O)ccc3[nH]2)c2c(N)ncnc21	9.44 µM (active)	26.6 µM (active)			inactive	inactive	inactive	inactive	inactive	inactive	inactive	inactive			inactive	inactive	inactive		
NC(=NCCCCCCN=C(N)/N=C(\N)Nc1ccc(Cl)cc1)/N=C(\N)Nc1ccc(Cl)cc1	inactive	38.2 µM (active) [middle of 4 runs]			inactive	inactive	inactive	inactive	inactive	inactive	inactive	inactive	inactive	inactive	inactive		inactive		
CCOc1nc2cccc(C(=O)OC(C)OC(=O)OC3CCCCC3)c2n1Cc1ccc(-c2ccccc2-c2nn[nH]n2)cc1 (stereo not given)	inactive	12.2 µM (active)		13.7 µM (active)	inactive	inactive	inactive	inactive	inactive	inactive	inactive	inactive	inactive	inactive	inactive	inactive			
CCCCC(CC)COC(=O)c1ccccc1C(=O)O (stereo not given)	inactive	inactive			inactive	inactive	inactive		inactive	inactive	inactive	inactive	inactive	inactive	inactive	inactive	inactive	39.6 µM (active)	inactive
CC1(C)CCC(C)(C)c2cc(C(=O)Nc3ccc(C(=O)O)cc3)ccc21	inactive	61.1 µM (active)		54.5 µM (active)	inactive	inactive	inactive	inactive	inactive	inactive	inactive	inactive		inactive	inactive	inactive	inactive		
